Compound activity as filed in PubChem.
OTUD3 inh = human OTUD3 deubiquitinase inhibition; purified OTUD3, Ub-rhodamine fluorescence, 2 h; AID 1645858; inhibition, % at 25 µM; 47,000 tested, 0.7% active
UCHL1 inh = inhibitors of human UCHL1 deubiquitinase; 47,000 tested, 0.2% active; P09936; inhibition, % at 20 µM; purified UCHL1, Ub-rhodamine cleavage fluorescence
USP8 inh = blocks human USP8 ubiquitin-rhodamine cleavage | purified USP8, Ub-rhodamine cleavage fluorescence, 30 min | 47,000 tested, 4.2% active | inhibition, % at 20 µM | P40818
USP7 inh = inhibitors of human USP7 deubiquitinase; inhibition, % at 20 µM; purified USP7, Ub-rhodamine cleavage fluorescence; AID 1645854; 47,000 tested, 0.3% active; Q93009
USP10 block = inhibitors of human USP10 deubiquitinase | inhibition, % at 20 µM | purified USP10, Ub-rhodamine fluorescence, 60 min | Q14694 | AID 1645856 | 47,000 tested, 1.1% active
The depositor's hits bear a star. Compounds with a hit are over-represented: about 4.9% of the library has one in this group of screens. Cut-off read from the data, not from the text of the source: active = inhibition above about 30%; inactive = the rest.

For O=C(Nc1cccc(S(=O)(=O)N2CCOCC2)c1)C1Cc2ccccc2CN1C(=O)c1ccco1 (stereo unspecified) the results were OTUD3 inh -8.4, UCHL1 inh -3.1, USP8 inh 40.5*, USP7 inh -7.5 and USP10 block -5.6.
CCc1nc2c(c(=O)c3ccccc3n2C)c(=O)n1-c1ccc(C)cc1 was read as OTUD3 inh 1.4, UCHL1 inh 32.9*, USP8 inh 30.6*, USP7 inh -4.9 and USP10 block 5.2.
`O=C(Cn1ccc2ccn(Cc3ccccc3)c2c1=O)Nc1ccccc1Cl` gave OTUD3 inh 5.6, UCHL1 inh -3.6, USP8 inh 77.2*, USP7 inh 16.7 and USP10 block 26.5.
Cc1ccc(S(=O)(=O)NCCn2c(N)c(C#N)c3nc4ccccc4nc32)cc1 was read as OTUD3 inh 15.3, UCHL1 inh -18.6, USP8 inh 64.9*, USP7 inh -59.9 and USP10 block -10.0.
`Nc1nc(CN2CCN(c3ccccc3Cl)CC2)nc(Nc2ccccc2)n1` gave OTUD3 inh -23.3, UCHL1 inh 2.0, USP8 inh -16.8, USP7 inh -10.7 and USP10 block -3.7.
For O=C1CC(c2cc3c(cc2Br)OCO3)c2cc3c(cc2N1)OCCO3 (stereo unspecified) the results were OTUD3 inh -0.1, UCHL1 inh 2.5, USP8 inh 4.3, USP7 inh 2.0 and USP10 block 40.4*.
O=S(=O)(Nc1ccc2cn[nH]c2c1)c1ccc2c(c1)OCCO2 was read as OTUD3 inh -5.1, UCHL1 inh 1.3, USP8 inh -11.7, USP7 inh -0.3 and USP10 block 4.4.
Screening Cc1ccc(S(=O)(=O)CC(=O)Nc2ccc(-c3nc4ccccc4s3)c(O)c2)cc1 returned OTUD3 inh -5.9, UCHL1 inh 0.0, USP8 inh 80.0*, USP7 inh 10.4 and USP10 block 27.0.
Screening O=C(CCc1cccnc1)N1CCCC2(CCCN2Cc2ccc(Cl)cc2)C1 (stereo unspecified) returned OTUD3 inh 4.6, UCHL1 inh -0.6, USP8 inh -80.1, USP7 inh -13.3 and USP10 block -2.1.
`O=C(NCc1ccc(F)cc1)C1CCN(c2cnc(N3CCCCC3)nc2)CC1` gave OTUD3 inh 6.1, UCHL1 inh 1.1, USP8 inh 15.3, USP7 inh 2.0 and USP10 block -3.1.
Screening O=C(Nc1nc2c(s1)COCC2)c1cc(-c2ccco2)[nH]n1 returned OTUD3 inh 64.0*, UCHL1 inh -14.7, USP8 inh 86.0*, USP7 inh -38.5 and USP10 block -6.1.
For O=C(Cc1cccs1)Nc1cc(F)c2nc(N3CCOCC3)ccc2c1 the results were OTUD3 inh -0.2, UCHL1 inh 5.1, USP8 inh -5.3, USP7 inh 3.2 and USP10 block -0.1.
CNC(=O)C1CN(C(=O)Nc2ccccc2)CC12CCCC2 (stereo unspecified) was read as OTUD3 inh -3.8, UCHL1 inh -2.8, USP8 inh -16.2, USP7 inh -0.4 and USP10 block -1.3.
COc1ccc(-c2nc(-c3nnn(Cc4cccc(F)c4)c3C)no2)cc1OC was read as OTUD3 inh 5.4, UCHL1 inh 1.0, USP8 inh -0.7, USP7 inh 2.4 and USP10 block -4.9.
O=[N+]([O-])c1ccc2nc(CSc3nc4ccccc4[nH]3)[nH]c2c1 was read as OTUD3 inh -3.5, UCHL1 inh -3.8, USP8 inh 14.6, USP7 inh -14.8 and USP10 block -7.9.
CCOC(=O)c1[nH]c2cc(OC)c(OC)cc2c1NS(C)(=O)=O was read as OTUD3 inh -0.2, UCHL1 inh -2.9, USP8 inh -1.3, USP7 inh 0.7 and USP10 block -2.1.
COc1ccc(Cl)cc1NC(=O)c1cc(-c2ccccn2)n[nH]1 was read as OTUD3 inh 0.0, UCHL1 inh 13.3, USP8 inh 83.6*, USP7 inh 57.5* and USP10 block 47.0*.
`Cc1cc(O)c2c3c(c(O)cc2c1)C(=O)c1c(O)cccc1C3=O` gave OTUD3 inh 66.8*, UCHL1 inh 67.2*, USP8 inh -14.4, USP7 inh 59.9* and USP10 block 7.4.
For CCOc1ccc2c(c1)c(=O)c(C(=O)c1ccc(C)cc1)cn2CC(=O)Nc1ccc(C)c(C)c1 the results were OTUD3 inh -0.3, UCHL1 inh 15.9, USP8 inh 91.8*, USP7 inh 59.3* and USP10 block 65.5*.
`Cc1nn(-c2ccc(F)cc2)cc1-c1noc(C(=O)NCc2ccccn2)n1` gave OTUD3 inh 23.4, UCHL1 inh 2.3, USP8 inh 34.5*, USP7 inh -16.9 and USP10 block 4.5.
`Cn1nc(C2CCCN(C(=O)COc3ccc(F)cc3F)C2)c2nccnc21` (stereo unspecified) gave OTUD3 inh 14.7, UCHL1 inh 1.4, USP8 inh -37.5, USP7 inh 0.0 and USP10 block -0.2.
`CCC(C)NC(=O)c1c(O)c2cccc3c2n(c1=O)CC3` (stereo unspecified) gave OTUD3 inh 13.9, UCHL1 inh 1.9, USP8 inh 53.2*, USP7 inh -6.8 and USP10 block 2.1.
For O=C(Cn1c(=O)[nH]c2c(-c3ccccc3)c[nH]c2c1=O)N1CCCCCC1 the results were OTUD3 inh -44.3, UCHL1 inh -5.1, USP8 inh 46.2*, USP7 inh 8.8 and USP10 block 1.4.
O=C(NC1CC1)c1ccc2c(=O)n3c(nc2c1)CCCC3 was read as OTUD3 inh 5.6, UCHL1 inh -0.1, USP8 inh 2.1, USP7 inh 3.0 and USP10 block 0.1.
O=C(NCc1ccccc1Cl)C1CCN(c2nc3nc[nH]c(=O)c3s2)CC1 was read as OTUD3 inh -5.4, UCHL1 inh -0.5, USP8 inh 11.9, USP7 inh 2.2 and USP10 block 0.9.
For CCc1ccc(S(=O)(=O)c2cn(CC(=O)Nc3ccccc3)c3ccccc3c2=O)cc1 the results were OTUD3 inh -12.8, UCHL1 inh -0.5, USP8 inh 76.7*, USP7 inh 22.5 and USP10 block 46.4*.
CCOC(=O)c1noc2ncnc(NCc3cccc(OC)c3)c12 was read as OTUD3 inh 3.8, UCHL1 inh -1.4, USP8 inh 69.7*, USP7 inh -4.4 and USP10 block 2.6.
c1ccc(-c2nnc3ccc(SCc4ccccn4)nn23)cc1 was read as OTUD3 inh 16.2, UCHL1 inh 0.4, USP8 inh -133.4, USP7 inh 1.7 and USP10 block 5.3.
For COc1cccc(CNc2nc3c(S(=O)(=O)c4ccc(F)cc4)nnn3c3ccccc23)c1 the results were OTUD3 inh 0.0, UCHL1 inh -3.2, USP8 inh 9.1, USP7 inh 5.5 and USP10 block 0.6.
For CN(c1ccccc1)c1nc(-c2ccccc2)no1 the results were OTUD3 inh -4.2, UCHL1 inh -0.8, USP8 inh 0.2, USP7 inh -4.7 and USP10 block -0.5.
